# PubChem BioAssay
# Values joined by “and” are separate entries in the source; they are usually repeats but may differ in a detail not shown here. Identical values can stand only once. Where a structure was tested more than once in an assay, its records may differ in their call. Active and inactive are the calls of the source. Unless noted, no stated cut-off is given here; in the data, active means inhibition above about 80%; inactive means the rest.
# Assays:
# [1] = sensitizers of A549 cells to miR-34 induction, primary screen, imaging, A549 dox-inducible miR-34, nuclei and caspase counts (AID 1347080;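 active means compounds whose cell count with miR-34 switched on is under 0.7 times the count with it off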); details: A549 miR-34 inducible, Hoechst nuclei count, 48 h
# [2] = survival rescue of mitochondrial mutant cells in low glucose, primary screen, MELAS cybrids, Rieske KO mouse fibroblasts, CellTiter-Glo (AID 1508586;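 active means mean z-score across replicates of 1.96 or higher in either the MELAS or the Rieske mutant cell line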;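 further: z relative to plate mean and SD of compound and empty wells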)
# [3] = LFS_MB_P medulloblastoma growth inhibition, cell-based, chromothripsis tumors, cisplatin or BGB combos (AID 1671449); details: LFS_MB_P medulloblastoma cells;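 further: cells exposed for 96 hours; 0% = vehicle DMSO and 100% = killing by high DMSO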
# [4] = HDN33 neuroblastoma growth inhibition, cell-based, chromothripsis tumors, cisplatin or BGB combos (AID 1671450); details: HDN33 neuroblastoma cells, stronger effect = higher value;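 further: cells exposed to compound for four days; 0% = vehicle DMSO and 100% = cell killing by high DMSO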
# [5] = ICB984 medulloblastoma cell growth inhibition, synergistic combos for chromothripsis tumors, cisplatin or BGB combos (AID 1671451; call rule not given here;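 further: cells exposed for 96 hours before readout; 0% = vehicle DMSO and 100% = killing by high DMSO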); details: ICB984 medulloblastoma cells, drug combinations, stronger effect = higher value
# [6] = LFS_MB_1R medulloblastoma cell growth inhibition, synergistic combos for chromothripsis tumors, cisplatin or BGB combos (AID 1671452); details: LFS_MB_1R medulloblastoma cells, stronger effect = higher value;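 further: cells exposed for 96 hours before readout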
# [7] = HTB85 osteosarcoma cell growth inhibition, synergistic combos for chromothripsis tumors, BGB or cisplatin IC20 combos (AID 1671453); details: HTB85 osteosarcoma cells, drug combinations, stronger effect = higher value;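 further: cells exposed for 96 hours before readout; 0% = vehicle DMSO and 100% = high DMSO killing control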
# [8] = CRL2098 osteosarcoma cell growth inhibition, synergistic combos for chromothripsis tumors, BGB or cisplatin IC20 combos (AID 1671454); details: CRL2098 osteosarcoma cells, drug combinations, stronger effect = higher value;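 further: cells exposed for 96 h before readout; 0% = vehicle DMSO and 100% = killing by high DMSO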
# [9] = HD-MB03 medulloblastoma cell growth inhibition, synergistic combos for chromothripsis tumors, BGB or cisplatin IC20 combos (AID 1671455; in the data active means inhibition above about 83%;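 further: 0% = vehicle DMSO and 100% = high DMSO as cytotoxic control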); details: HD-MB03 medulloblastoma cells, stronger effect = higher value
# [10] = UWB1.289 ovarian carcinoma cell growth inhibition, synergistic combos for chromothripsis tumors, BGB or cisplatin combos (AID 1671456); details: UWB1.289 ovarian carcinoma cells, stronger effect = higher value;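 further: cells exposed to compound for four days; 0% = vehicle DMSO and 100% = killing by high DMSO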
# [11] = LFS_MB_2R medulloblastoma cell growth inhibition, synergistic combos for chromothripsis tumors, cisplatin combos (AID 1671457); details: LFS_MB_2R medulloblastoma cells, stronger effect = higher value;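 further: cells exposed to compound for four days before readout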
# [12] = MDA-MB-436 breast carcinoma cell growth inhibition, synergistic combos for chromothripsis tumors, BGB or cisplatin combos (AID 1671458; call rule not given here;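 further: cells exposed for 96 hours; 0% = vehicle DMSO and 100% = killing by high DMSO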); details: MDA-MB-436 breast carcinoma growth inhibition, drug combinations, stronger effect = higher value
# [13] = UWB1.289_BRCA1 ovarian cancer growth, cell-based, BGB or cisplatin combinations (AID 1671459); details: UWB1.289 BRCA1 ovarian carcinoma, drug combinations, stronger effect = higher value
# [14] = human astrocyte viability loss, single and combined drugs, cytotoxicity control for chromothriptic childhood tumor combination screen, cell-based, BGB or cisplatin IC20 combos (AID 1671460); details: Human astrocytes, drug combinations, stronger effect = higher value;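 further: cells exposed to compounds for 96 hours before viability readout; 0% = vehicle and 100% = killing control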
# [15] = growth inhibition of BT084 medulloblastoma cells, cell-based, ICGC_MB145, cisplatin and BGB IC40 combos (AID 1671461); details: drug combinations, stronger effect = higher value;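 further: cells exposed to drugs for 96 hours; 0% = vehicle DMSO and 100% = high DMSO full killing control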
# [16] = growth inhibition of RCMB18 medulloblastoma cells, cell-based, cisplatin and BGB IC40 combos (AID 1671462); details: stronger effect = higher value;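 further: cells exposed to compound for four days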
# [17] = growth inhibition of CRL1545 osteosarcoma cells, cell-based, cisplatin and BGB IC20 combos (AID 1671464); details: stronger effect = higher value;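 further: cells exposed to compound for 96 hours before readout; 0% = vehicle DMSO and 100% = high DMSO killing control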
# [18] = measured here: combination with BGB IC40, at 0.05 µM
# [19] = measured here: with BGB IC20 combination, at 0.5 µM
# [20] = measured here: with cisplatin IC20 combination, at 0.5 µM
# [21] = measured here: combination with cisplatin, at 0.5 µM
# [22] = measured here: combination with cisplatin, at 5 µM
compound,measurement,setting,value
COc1ccc(CC(N)C(=O)NC2C(CO)OC(n3cnc4c(N(C)C)ncnc43)C2O)cc1 (centres undefined),fold change,"[1]; stronger effect = lower value, cell number ratio, induced over uninduced",1 (inactive)
same,fold change,[1]; measured here: relative caspase fold change +Dox/-Dox,0.403
same,cell count,"[1]; measured here: total cells with miR-34 induction, stronger effect = lower value",798
same,cell count,[1]; measured here: total cells without miR-34 induction,796
same,z-score,"[2]; MELAS cybrid survival, CellTiter-Glo 48 h, stronger effect = higher value",-0.998 (inactive)
same,z-score,"[2]; Rieske KO mouse fibroblast survival, CellTiter-Glo 72 h",-2.06
same,inhibition,"[3]; at 0.5 µM, stronger effect = higher value",-25.1% (inactive) and 6.28% (inactive)
same,inhibition,"[3]; measured here: combination with BGB IC20, at 0.005 µM",7.23% and -8.63%
same,inhibition,"[3]; measured here: combination with BGB IC40, at 0.005 µM",-30.8% and -22.1%
same,inhibition,[3]; [18],-25.1% and 4.36%
same,inhibition,"[3]; measured here: combination with cisplatin, at 0.5 µM, stronger effect = higher value",-20.6% and 32.4%
same,inhibition,"[3]; measured here: combination with cisplatin, at 5 µM, stronger effect = higher value",120% and 124%
same,inhibition,"[4]; BGB combo, at 5 µM",100% and 99.9%
same,inhibition,[4]; at 0.5 µM,75.5% (inactive) and 96.4% (active)
same,inhibition,"[4]; cisplatin combo, at 5 µM",99.9% and 100%
same,inhibition,[4]; [19],78.8% and 94.9%
same,inhibition,[4]; [20],74% and 96.7%
same,inhibition,"[4]; single agent, at 5 µM",99.9% and 100%
same,inhibition,"[5]; BGB IC20 combo, at 0.005 µM",14.3% and 49.6%
same,inhibition,"[5]; BGB IC40 combo, at 0.005 µM",37% and 55.6%
same,inhibition,"[5]; BGB IC40 combo, at 0.05 µM",100%
same,inhibition,[5]; at 0.5 µM,-26.8% (inactive) and -23.9% (inactive)
same,inhibition,"[5]; cisplatin combo, at 0.05 µM",101% and 100%
same,inhibition,"[5]; cisplatin combo, at 0.5 µM",-24.2% and -19.9%
same,inhibition,"[5]; cisplatin combo, at 5 µM",-8.56% and -29.6%
same,inhibition,"[5]; measured here: 5 uM single agent, at 5 µM",-9.41% and -1.15%
same,inhibition,[6]; at 0.5 µM,31.4% (inactive) and 64.5% (inactive)
same,inhibition,[6]; [18],0.687% and -51.1%
same,inhibition,[6]; [21],59.4% and 79.7%
same,inhibition,[6]; [22],102% and 99%
same,inhibition,[7]; at 0.5 µM,82.9% (active) and 95.9% (active)
same,inhibition,"[7]; measured here: with BGB IC20, at 0.5 µM",84.1% and 96.2%
same,inhibition,"[7]; measured here: with BGB IC20, at 5 µM",100%
same,inhibition,"[7]; measured here: with cisplatin IC20, at 0.5 µM",80.8% and 96.9%
same,inhibition,"[7]; measured here: with cisplatin IC20, at 5 µM",99.9% and 100%
same,inhibition,"[7]; single agent, at 5 µM",100%
same,inhibition,[8]; at 0.5 µM,56.1% (inactive) and 91.8% (active)
same,inhibition,"[8]; measured here: combination with BGB at IC20, at 0.5 µM",67.8% and 88.9%
same,inhibition,"[8]; measured here: combination with cisplatin at IC20, at 0.5 µM",54.9% and 94.1%
same,inhibition,[9]; at 0.5 µM,87.7% (active) and 99.6% (active)
same,inhibition,"[9]; measured here: combo with BGB at IC20, at 0.5 µM",88.7% and 99.3%
same,inhibition,"[9]; measured here: combo with cisplatin at IC20, at 0.5 µM",91.5% and 99.7%
same,inhibition,[10]; at 0.5 µM,50% (inactive) and 83.6% (active)
same,inhibition,"[10]; measured here: inhibition with BGB combination, at 0.05 µM",-13.6% and -16.5%
same,inhibition,"[10]; measured here: inhibition with cisplatin combination, at 0.05 µM",-12.2% and -18.5%
same,inhibition,[11]; at 0.5 µM,29.8% (inactive) and 56.9% (inactive)
same,inhibition,[11]; [21],55.5% and 77.6%
same,inhibition,[11]; [22],108% and 104%
same,inhibition,[12]; at 0.5 µM,57.5% (inactive) and 76.7% (inactive)
same,inhibition,"[12]; measured here: BGB combination, at 0.5 µM",54.4% and 71.5%
same,inhibition,"[12]; measured here: BGB combination, at 5 µM",97.5% and 96%
same,inhibition,"[12]; measured here: cisplatin combination, at 0.5 µM",53% and 76.1%
same,inhibition,"[12]; measured here: cisplatin combination, at 5 µM",98.3% and 97.8%
same,inhibition,"[13]; BGB combination, concentration series, at 5 µM",117% and 113%
same,inhibition,[13]; at 0.5 µM,59% (inactive) and 95.4% (active)
same,inhibition,"[13]; cisplatin combination, concentration series, at 5 µM",117% and 111%
same,inhibition,[14]; at 0.5 µM,40.4% (inactive) and 94.2% (active)
same,inhibition,"[14]; measured here: combo with BGB IC20, at 0.5 µM",44.5% and 93.9%
same,inhibition,"[14]; measured here: combo with cisplatin IC20, at 0.5 µM",14.8% and 91.4%
same,inhibition,[15]; at 0.5 µM,25.7% (inactive) and 46.2% (inactive)
same,inhibition,"[15]; cisplatin combination, at 0.5 µM",43% and 48.9%
same,inhibition,"[15]; cisplatin combination, at 5 µM",88.5% and 94%
same,inhibition,"[15]; measured here: BGB IC40 combination 0.05 uM, at 0.05 µM",-4.12% and 46.7%
same,inhibition,"[15]; single agent, at 5 µM",105% and 104%
same,inhibition,[16]; at 0.5 µM,33.4% (inactive) and 51.8% (inactive)
same,inhibition,"[16]; cisplatin combo, at 5 µM",76% and 95.5%
same,inhibition,"[16]; measured here: BGB IC40 combination, at 0.05 µM",-32% and 8.46%
same,inhibition,[16]; [21],49.2% and 73.8%
same,inhibition,"[16]; single agent, at 5 µM",95.9% and 95.4%
same,inhibition,[17]; at 0.5 µM,86.2% (active) and 95.7% (active)
same,inhibition,[17]; [19],92.5% and 96.5%
same,inhibition,[17]; [20],82.6% and 95.3%
same,inhibition,"[17]; single agent, at 0.05 µM",-45.7% and -4%
same,inhibition,"[17]; single agent, at 5 µM",100% and 99.7%
